Sampled rows, rich in hits. Any-hit rate of the full collection: about 1.7%.
sEH inhibitor – inhibitors of human soluble epoxide hydrolase; P34913; recombinant human sEH enzymatic activity assay; inhibition, % at 2 µM; 91,000 compounds, 0.34% hits; in the data active = inhibition above about 80%
Measles CPE – protection of cells from measles virus. 140,000 compounds, 1.5% hits. Measles virus-infected cells, CPE protection, absorbance. protection (pct of control), % at 4 µM; in the data active = protection mostly above about 24%, no sharp cut-off; inactive = mostly below about 26%
sEH activator – increases human soluble epoxide hydrolase activity; 91,000 compounds, 0.04% hits; activation, % at 2 µM; purified human sEH enzymatic activity, activator screen; AID 717; in the data active = activation above about 37%
LYP act – LYP (human) phosphatase activation; Q9Y2R2; recombinant LYP, DiFMUP fluorescence; 0 = plate median, 100 = signal doubled; activation, % at 2 µM; 96,000 compounds, 0.11% hits;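 active = activation at 2 µM above a set limit, the mean plus 5 SD, cut at about 37% in these data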
Target sequence (Q9Y2R2 whole entry, looked up): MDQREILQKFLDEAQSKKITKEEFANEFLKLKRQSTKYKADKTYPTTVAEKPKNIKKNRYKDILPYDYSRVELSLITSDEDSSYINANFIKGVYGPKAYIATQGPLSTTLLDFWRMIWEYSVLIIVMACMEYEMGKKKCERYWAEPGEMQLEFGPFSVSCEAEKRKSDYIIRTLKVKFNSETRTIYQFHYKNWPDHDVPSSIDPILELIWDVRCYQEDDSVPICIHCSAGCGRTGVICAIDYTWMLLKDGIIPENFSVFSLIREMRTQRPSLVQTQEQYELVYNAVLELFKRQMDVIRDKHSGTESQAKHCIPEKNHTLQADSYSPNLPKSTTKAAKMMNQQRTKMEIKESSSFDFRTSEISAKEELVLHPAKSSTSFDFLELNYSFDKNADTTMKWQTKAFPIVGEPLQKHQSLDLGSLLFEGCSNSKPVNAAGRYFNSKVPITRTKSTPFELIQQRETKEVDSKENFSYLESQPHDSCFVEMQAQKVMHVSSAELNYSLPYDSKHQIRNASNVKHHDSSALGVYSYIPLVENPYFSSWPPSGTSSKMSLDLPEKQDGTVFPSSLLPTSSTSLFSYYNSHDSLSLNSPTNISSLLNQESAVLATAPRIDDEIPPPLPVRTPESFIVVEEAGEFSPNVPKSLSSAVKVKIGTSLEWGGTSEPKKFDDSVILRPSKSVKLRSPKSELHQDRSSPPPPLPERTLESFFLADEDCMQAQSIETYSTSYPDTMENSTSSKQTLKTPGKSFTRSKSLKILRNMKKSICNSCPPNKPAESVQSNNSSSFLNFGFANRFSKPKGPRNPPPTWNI
PTPN22 inh 2 – LYP (human) phosphatase inhibition. 96,000 compounds, 0.21% hits. inhibition, % at 2 µM. AID 640. recombinant LYP catalytic domain, DiFMUP fluorescence;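 active = inhibition at 2 µM at or above a set limit, the screen mean plus 3 SD, cut at about 24% in these data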;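 also: 0% = DMSO with enzyme and 100% = enzyme fully blocked by orthovanadate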
* = called active by the depositor; nt = not tested or not shown.

SMILES | sEH inhibitor | Measles CPE | sEH activator | LYP act | PTPN22 inh 2
CCOC(=O)c1c(-n2c(C)cc(C=C3C(=O)NC(=S)NC3=O)c2C)sc2c1CCCC2 | -6 | 6 | 5 | -24 | 29*
COC(=O)C(O)(c1cn(C)c2ccccc12)C(F)(F)F (configuration not stated) | -8 | 46* | 8 | 1 | -4
COC(=O)C(O)(c1c[nH]c2ccccc12)C(F)(F)F (configuration not stated) | -6 | 14 | 4 | -3 | 1
CCOC(=O)c1c(C)n(C(C)C)c2ccc(OC(=O)c3ccc(N4C(=O)CCC4=O)cc3)cc12 | nt | 19 | nt | nt | nt
Cc1cc(C)cc(-n2c(C)cc(/C=C3\C(=O)NC(=O)N(C)C3=O)c2C)c1 | nt | 5 | nt | nt | nt
CC(C(=O)Nc1ccc(Br)cc1C(=O)c1ccccc1)N1CCOCC1 (configuration not stated) | -13 | 3 | 16 | 11 | -12
N[C@@H](Cc1c[nH]c2ccccc12)c1nnc(SCc2ccccc2)o1 | -16 | 45* | 14 | 4 | -5
CN(C)C(=O)Oc1cccc(-c2cn3cc(Cl)ccc3n2)c1 | nt | 45* | nt | nt | nt
CN1C(=O)N(C)C(=O)C2(Cc3c(nc4ccccn4c3=O)N3CCc4ccccc4C32)C1=O (configuration not stated) | 4 | 40* | -4 | -2 | 0
CC/C(=N\Nc1ccccc1)c1c(O)n(C)c(=O)n(C)c1=O | nt | 28* | nt | nt | nt
COc1cc2c(cc1C=O)OCO2 | nt | 35* | nt | nt | nt
CC12CCC3C(CCC4C/C(=N/O)CCC43C)C1CCC2O (configuration not stated) | nt | 41* | nt | nt | nt
COc1ccc(CC[n+]2cc(/N=C(\C)[O-])on2)cc1OC | 9 | 35* | -8 | -5 | 2
Cc1cc(/C=C2\C(=O)NC(=O)N(c3cccc(Br)c3)C2=O)c(C)n1C | nt | 39* | nt | nt | nt
O=C(Nc1ccc(Cl)cc1C(=O)c1ccccc1)c1ccccc1Cl | nt | 8 | nt | nt | nt
CP(C)(=O)CCC(=O)O | 3 | 38* | -1 | 1 | 4
Brc1ccc2c(c1)C(OC1CN3CCC1CC3)c1ccccc1CS2 (configuration not stated) | nt | 8 | nt | nt | nt
CC(C)N1C(=O)/C(=C/C=C/c2ccco2)C(=O)N(Cc2ccco2)C1=O | 1 | 26* | -1 | 2 | 0
CCN(CC)CCCNC(=O)c1c(O)c2ccccc2n(Cc2ccccc2)c1=O | 3 | 77* | -2 | -22 | 24*
CCOC(=O)[C@@]1(C#N)[C@@H]2C=CC(C(N)=O)=CN2[C@@H](C(N)=O)[C@@H]1c1cccc(Cl)c1 | -4 | 47* | 3 | 6 | -2
O=C(Cc1ccc(Br)cc1)N1CCN(Cc2ccccc2)CC1 | -5 | 86* | 3 | -3 | -2
OC12ONC(c3ccccn3)C1N1CCC2CC1 (configuration not stated) | nt | 5 | nt | nt | nt
Fc1ccc(C2=CCN(C(c3ccc(Cl)cc3)c3nnnn3Cc3ccccc3)CC2)cc1 (configuration not stated) | nt | 4 | nt | nt | nt
CCOC(=O)c1c(NC(=O)C(c2ccccc2)c2ccccc2)sc2c1C1CCN2CC1 | 0 | 1 | 2 | 10 | -8
CCCC(C)C1(CC)C(=O)NC(=Nc2ccc(F)cc2)NC1=O (configuration not stated) | -6 | 38* | 5 | -3 | 6
SMILES | sEH inhibitor | Measles CPE | sEH activator | LYP act | PTPN22 inh 2
COc1ccc(-n2c(/C=C/c3ccc4c(c3)OCO4)nc3ccccc3c2=O)cc1 | nt | 5 | nt | nt | nt
Cc1cc(C)c(C2=NOC(O)(C(F)(F)F)C2)c(=O)[nH]1 (configuration not stated) | -6 | 27* | 6 | 4 | -5
CCOC(=O)C1=C(NC(=S)NC(=O)c2ccccc2)c2ccccc2CC12CCCC2 | nt | 62* | nt | nt | nt
Cc1ccccc1N1C(=O)CC(=O)N(c2ccccc2C)C1=O | nt | 15 | nt | nt | nt
OC(Cn1c2ccccc2c2ccccc21)C[n+]1cccc2ccccc21 (configuration not stated) | 1 | 16 | -2 | 18 | -15
C[C@]12CC[C@@H](O)C[C@@H]1CC[C@@H]1[C@@H]2CC[C@]2(C)[C@@H](O)CC[C@@H]12 | nt | 12 | nt | nt | nt
Cn1c(CN2CCN(C(=O)COc3ccccc3)CC2)nc2cc([N+](=O)[O-])ccc21 | nt | 27 | nt | nt | nt
O=c1c2ccccc2nc(-c2ccc(-c3ccccc3)cc2)n1-c1ccncc1 | -6 | 4 | 10 | 5 | 0
O=c1cccc2n1CC1CC2CN(Cc2cccc(Cl)c2Cl)C1 (configuration not stated) | nt | 43* | nt | nt | nt
O=C1CC(=O)N(c2ccc(Cl)cc2Cl)C(=O)N1 | nt | 8 | nt | nt | nt
O=c1cccc2n1CC1CC2CN(Cc2c(F)cccc2Cl)C1 (configuration not stated) | nt | 2 | nt | nt | nt
Cc1ccc(-n2c(/C=C/c3ccc4c(c3)OCO4)nc3ccccc3c2=O)cc1 | nt | 26* | nt | nt | nt
CC1CCN2c3nc4ccccn4c(=O)c3CC3(C(=O)N(C)C(=O)N(C)C3=O)C2C1 (configuration not stated) | -4 | 29 | 5 | -7 | 6
COc1ccc(Br)cc1CN1CCN(C(=O)Cc2ccccc2)CC1 | 8 | 8 | -6 | 8 | -5
Brc1ccc2[nH]cc(/C=N/N3CCCCC3)c2c1 | nt | 3 | nt | nt | nt
Cc1nc2cc(-c3cccc(F)c3)nn2c(C)c1CCC(=O)N1CCC2(CC1)OCCO2 | -19 | 25* | 17 | 8 | -10
CCn1c(O)c(C=Nc2ccc(N3CCOCC3)cc2)c(=O)n(CC)c1=S | -8 | 35* | 8 | -5 | 4
CC(=NCC1CCCO1)c1c(O)n(Cc2ccccc2)c(=O)[nH]c1=O (configuration not stated) | 4 | 36* | -5 | 0 | 0
Nc1cc(Cl)c2nonc2c1[N+](=O)[O-] | nt | 1 | nt | nt | nt
Cc1cc(Br)ccc1N1C(=O)CC(=O)NC1=O | nt | 38* | nt | nt | nt
CCCC[n+]1cc(/N=C(\[O-])OC)on1 | -2 | 14 | 4 | -2 | 0
Cc1ccc(N(C)C(=O)Oc2ccc(C(=O)c3ccc(Cl)cc3)cc2)cc1 | -11 | 14 | 13 | -3 | 6
Fc1ccc(Cn2nnnc2C(c2ccc(Cl)cc2)N2CC=C(c3ccc(F)cc3)CC2)cc1 (configuration not stated) | nt | 41* | nt | nt | nt
Cc1cc(Oc2ccc(C(F)(F)F)cc2[N+](=O)[O-])c2c3c(c(=O)oc2c1)CCCC3 | nt | 28 | nt | nt | nt
CCOC(=O)c1c(-n2c(C)cc(/C=C3/C(=O)NC(=O)N(CC)C3=O)c2C)sc2c1CCCC2 | -10 | nt | 8 | 6 | -8

Compound activity deposited in PubChem BioAssay by several laboratories.
